From PubChem BioAssay AID1822 (The Scripps Research Institute Molecular Screening Center, 2009)
The campaign covered roughly 290,000 compounds. About 3,500 (1.2%) were called active. The sample holds actives, similar compounds and a random draw of the others, so the mix is not that of the screen. Values without a mark were called inactive.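 The calls were made as follows: active = inhibition above the campaign mean inhibition over all tested compounds plus 3 SD (cut at about 28% in these data); inactive = the rest.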

tested on: M18 aspartyl aminopeptidase (Plasmodium falciparum 3D7); experiment: PfM18AAP inhibitors, malaria aminopeptidase, primary screen, biochemical, QFRET, recombinant enzyme (AID 1822); details: H-Glu-NHMec fluorogenic cleavage, at 7.35 µM, stronger effect = higher value;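 also: 0% = plate median of test compound wells and 100% = 2 mM ZnCl2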

SMILES | inhibition
Cc1ccc(OCC(=O)Nc2ccc(NC(=O)c3cccs3)cc2)c(C)c1 | 2.4%
COc1ccc(C)cc1Nc1nc(C)nc2c1oc1ccccc12 | 2.6%
CCC(c1nnnn1C(C)(C)C)N(Cc1cc2cccc(C)c2n2nnnc12)C1CCCC1 (stereo not drawn) | -1.66%
Cc1cccc(OCC(=O)NC2CC(C)(C)NC(C)(C)C2)c1 | 7.98%
CCOC(=O)C1(Cc2cccc(OC)c2)CCCN(C(=O)CCSC)C1 (stereo not drawn) | -2.88%
Cc1cc2nc3c(=O)n(Cc4ccccc4)c(=O)[nH]c3nc2cc1N | 33.3% (active)
CC(=O)Nc1ccc(S(=O)(=O)Oc2ccc(Br)cc2C(=S)N2CCOCC2)cc1 | 20.7%
CSC(=S)N/N=C/c1c[nH]c2ccccc12 | 9.14%
CCCCNc1ccc(C(=O)Nc2cccc(C)n2)cc1[N+](=O)[O-] | -6.29%
CCCc1nnc(NC(=O)CCC(=O)N2CCN(S(=O)(=O)c3ccc(OC)cc3)CC2)s1 | 3.89%
Cc1cc(NC(=O)CSc2nnc(Nc3ccccc3F)s2)no1 | -12.2%
Cc1ccc(Cl)cc1-c1ccc(/C=N/n2cnnc2)o1 | 32.8% (active)
CCOC(=O)c1cccc(NC(=O)CCc2nnc3ccc(N4CCOCC4)nn23)c1 | -1.08%
Cc1ccc(-c2nc3ccccc3[nH]c2=O)cc1 | -7.7%
CCOc1ccc(/C=N/Nc2nncc(-c3ccccc3)n2)cc1OC | 8.38%
O=C(NC1CC1)c1ccc2c(c1)NC(=O)c1ccccc1S2 | -6.63%
Cc1ccc(NNC(=O)c2cccs2)cc1Cl | 28.9% (active)
COc1cc(C)c(C)cc1S(=O)(=O)N1CCCc2ccccc21 | -5.85%
Cc1cc(OCc2cc(C(=O)NCc3cc(C(C)C)no3)no2)cc(C)c1Cl | -17.4%
Cc1ccc(CNC(=O)C(=O)c2cn(CC(=O)N3CCCC3)c3ccccc23)cc1 | 2.97%
CC(=O)c1ccc(NC(=O)CCNS(=O)(=O)c2cc(Br)cnc2N)cc1 | -3.06%
CC(=O)Nc1ccc(NC(=O)[C@@H](NC(=O)c2cccc(C)c2)C(C)C)cc1 | -0.5%
O=C(CSC(=S)N1CCOCC1)c1cc(Br)cc(Br)c1O | 44.3% (active)
CC1CCN(C(=O)c2ccc3c(c2)NC(=O)CN3)CC1 | 31.9% (active)

SMILES | inhibition
Cc1ccc2c(c1)c1ncn(Cc3ccc(F)cc3)c(=O)c1n2C | -2.55%
CCCCNC(=O)C1CCC(=O)N1CCc1ccccc1 (stereo not drawn) | -7.08%
COc1ccc(Cl)cc1NC(=O)CCS(=O)(=O)c1ccc(Br)cc1 | -8.04%
CCOCCCNC(=O)c1ccc(CS(=O)(=O)c2cccc(C(F)(F)F)c2)o1 | 78.5% (active)
O=C(CN1CCOC1=O)N1CCCC(Nc2ccc(F)c(F)c2)C1 (stereo not drawn) | -0.1%
COc1cccc(NC(=O)Nc2nnc(N3CCCCC3C)s2)c1 (stereo not drawn) | 0.21%
COc1ccc(/C=N/S(=O)(=O)c2ccccc2)cc1OC | -9.39%
CC(C)CNC(=O)C(=O)Nc1ccc(N(C)C)cc1 | 5.25%
CC1=NN(c2ccc(Cl)c(C(=O)O)c2)C(=O)/C1=C/c1ccc(-c2ccccc2[N+](=O)[O-])o1 | 3.82%
CC(=O)Nc1ccc(N2CCOCC2)c(C(=O)Nc2cccc(C)c2)c1 | 4.11%
Cn1c(SCC(=O)N/N=C/c2ccc(O)c(O)c2)nc2ccccc21 | 61.1% (active)
Cc1nnc(SCC(=O)NC2CCCC2)s1 | 5.86%
COc1ccc(NC(=S)N2CCCC(CO)C2)c(OC)c1 (stereo not drawn) | 1.11%
O=c1[nH]c2ccccc2n2c(-c3ccccc3)nnc12 | 33.2% (active)
COc1cccc(/C=N/Nc2ncc(C(F)(F)F)cc2Cl)c1O | 12.8%
CC(=O)c1cnc(Nc2nc(C)c3cc(C)ccc3n2)nc1C | 1.6%
O=C1CCN(CCc2ccccc2)CCN1CCOc1ccccc1 | 1.32%
S=c1[nH]c(-c2cccs2)cn1-c1ccccc1 | 38.5% (active)
O=C(Nc1ccccc1)Nc1nc2ccccc2s1 | -14.5%
COc1cc(/C=N\Nc2ccc([N+](=O)[O-])cn2)ccc1OCC(=O)O | 43.1% (active)
O=C(Nc1cccc(O)c1)c1ccc(C(=O)c2ccccc2)o1 | -0.92%
Cc1nc2ccc(S(=O)(=O)NC(C(=O)N3CCCCCC3)C(C)C)cc2s1 (stereo not drawn) | -0.39%
O=CN1CCN(C(=O)c2ccc(Br)o2)CC1 | -0.01%
Cc1cc(=O)oc2c(C)c(OC(C)C(=O)NC3CCN(Cc4ccccc4)CC3)ccc12 (stereo not drawn) | -1.22%

SMILES | inhibition
COc1ccc([N+](=O)[O-])cc1-c1nc2ccccc2nc1-c1ccccc1 | 0.66%
N#Cc1ccsc1NC(=O)CN1CCN(S(=O)(=O)c2cc(Cl)ccc2Cl)CC1 | -4.98%
Cc1nc2nc[nH]n2c(=O)c1C/C=C/c1ccccc1 | 41.7% (active)
CN(C(=O)CSc1nnc(-c2n[nH]c3ccccc23)o1)c1ccccc1 | -5.28%
Cc1cccc(C(=O)NC(=S)N(C)C2CCCCC2)c1 | 7.02%
Cc1nc(N2CCOCC2)c2c(C)c(C(=O)Nc3ccc(C(F)(F)F)cc3)sc2n1 | -14.6%
Cc1cc(C)nc(N/N=C/c2ccncc2)n1 | 11%
Cc1cccc(NC(=O)N2CCCCCC2)c1C | -13.5%
Nc1ccc(C(=O)Nc2ccccc2N)cc1 | -8.23%
NS(=O)(=O)c1ccc(Nc2nc(-c3ccccc3)cs2)cc1 | 2.74%
O=C(c1ccncc1)c1ccc([N+](=O)[O-])cc1 | -0.4%
COc1ccc(CCNC(=O)CCNS(=O)(=O)c2cc(Br)cnc2N)cc1OC | -9.76%
S=c1[nH]nc(-c2ccco2)n1/N=C/c1ccc(Br)s1 | 28% (active)
CC(C)CNC(=O)C(=O)NCC(c1ccc2c(c1)OCO2)N1CCOCC1 (stereo not drawn) | -5.45%
Cc1cc(/C=N/Nc2ccc([N+](=O)[O-])cn2)c(C)n1-c1cccc(C(=O)O)c1 | 50.7% (active)
CC(C)c1nc2sc3c(c2c(=O)n1N)CC(C)(C)OC3 | -0.21%
Cc1ccc(C2Nc3cccc4cccc(c34)N2)cc1 | 19.1%
Cc1cc(C)c([N+](=O)[O-])cc1-c1ccc(/C=N/NC(=O)c2nonc2N)o1 | 4.59%
S=C(c1ccc(-c2ccccc2)o1)N1CCCCC1 | 30.8% (active)
COC(=O)c1c(NC(=O)CCCC(=O)O)sc2c1CCCCC2 | 29.6% (active)
COc1cc(/C=N/Nc2ccc(C)cc2)cc(Br)c1O | 18.2%
CCCCN(Cc1ccccc1)C(=O)C1CCN(Cc2sccc2C)CC1 | 10.9%
CCOc1ccc(CCNC(=O)CCc2nnc3ccc(N4CCCC4)nn23)cc1OCC | -5.76%
COc1cccc(C(=O)Nc2nnc(S(=O)(=O)N3CCOCC3)s2)c1 | 1.13%

SMILES | inhibition
O=C1CCN(CCCc2ccccc2)CCN1CCO | 10.1%
Cc1cc(C)nc(Nc2n[nH]c(-c3ccccc3N)n2)n1 | -3.26%
O=C1c2cccc3c([N+](=O)[O-])ccc(c23)C(=O)N1CC1CCCO1 (stereo not drawn) | 4.32%
CCCC(C)NC(=O)C1CCN(C(=O)C2CC(=O)N(c3ccc(C)cc3)C2)CC1 (stereo not drawn) | -1.18%
CCS(=O)(=O)C1=NSC2=NC(=O)/C(=C\c3ccc(OS(=O)(=O)c4ccccc4)cc3)C(=N)N21 | 5.46%
Nc1nnn(CC(=O)N/N=C/c2ccc(O)cc2)n1 | 7.09%
CC(/C=C/C1(O)C(C)CC(=O)CC1(C)C)OC1OC(CO)C(O)C(O)C1O (stereo not drawn) | 49.9% (active)
Cc1cccc([C@@H]2[C@@H]3C(=O)N(C)C(=O)[C@@H]3[C@@H]3C(=O)Nc4ccccc4C(=O)N23)c1 | -3.83%
O=C(CSC1=NCCS1)Nc1nc(-c2ccccc2)cs1 | 4.17%
COC(=O)c1ccc(NC(=O)CSc2nc(N)c(NC(=O)c3ccc(Br)o3)c(=O)[nH]2)cc1 | 0.86%
CC/C(C)=N/Nc1nc2sc3c(c2c(=O)[nH]1)CC(C)(C)OC3 | 48.8% (active)
NC(=O)C1CCCN(CC(=O)N2CCN(c3ccccc3)CC2)C1 (stereo not drawn) | 0.08%
CC1=C(C)C(=O)OC(C(C)C2CCC3C4CC=C5CC(OC6OC(COC7OC(CO)C(O)C(O)C7O)C(O)C(O)C6O)CC(O)C5(C)C4CCC23C)C1 (stereo not drawn) | 3.15%
O=C(Nc1nnc(C2COc3ccccc3O2)o1)c1ccc(F)cc1 (stereo not drawn) | 5.07%
Oc1ccc(-n2nnnc2SCc2c(F)cccc2Cl)cc1 | 9.59%
CC(=O)Oc1ccc(-c2cccc(C(=O)N3CCCCC3)c2)cc1 | 0.56%
COC(=O)c1ccc(CN2C(=O)NC(c3ccccc3)(c3ccccc3)C2=O)o1 | 0.97%
COC(=O)c1cc(NS(=O)(=O)c2ccc3c(c2)c(=O)n(C)c(=O)n3C)cc(C(=O)OC)c1 | 7.75%
O=c1c2ccccc2ncn1/N=C/c1ccccc1 | 1.08%
OCCn1c(-c2ccccc2)csc1=Nc1ccccc1 | 44.3% (active)
CC(=O)C(C)n1cnc2scc(-c3ccc(C)cc3)c2c1=O (stereo not drawn) | 0.85%
